Source: PubChem BioAssay AID743446 (Broad Institute, 2014)
Entries with a potency or affinity are not part of this list. Calls of active or inactive are those of the source. The rule behind the calls is not given here.

Test: viability loss in HEK293 cells – cell-based, plate reader, cherry-picked samples, cytotoxicity control, dose response (AID 743446)
Settings: active compounds read low; at 26 µM unless noted

Compound	max activity
Cc1ccc2nc(NC(=O)CCCC(=O)O)sc2c1	12.5% (inactive)
COc1ccc(C(=O)Nc2nnc(SCC(=O)NCc3ccco3)s2)c(OC)c1	15% (inactive)
C=CCNC(=O)c1c(Cl)nc(C)c([N+](=O)[O-])c1C	11.7% [at 0.1 µM] (inactive)
O=C(Nc1nc2ccccc2[nH]1)c1ccc(Cl)cc1	71.5% [at 0.8 µM] (inactive)
CC(C)c1ccc(NC(=O)N2CCN(S(=O)(=O)c3ccccc3)CC2)cc1	17.9% [at 0.38 µM] (inactive)
Cc1ccsc1/C=N/Nc1cccc(C(=O)O)c1	25.6% [at 0.8 µM] (inactive)
C[C@@H]1CN([C@@H](C)CO)S(=O)(=O)c2ccc(C3=CCCC3)cc2O[C@H]1CN(C)C(=O)c1ccccc1	11.7% [at 0.1 µM] (inactive)
CCOc1ccc(C(=O)Nc2cccc(C(=O)O)c2C)cc1Cl	26.7% (inactive)
CC(C)(C)C(=O)Nc1ccc(NC(=O)c2ccco2)nc1	11.3% [at 0.38 µM] (inactive)
O=c1c2c(nc3cc(-c4ccc(F)cc4)[nH]n13)CCCC2	-12.8% (inactive)
CC(C)c1ccc2c(c1)C(N1CCNCC1)Cc1ccc(F)cc1S2 (centres undefined)	-119% (inactive)
N#Cc1cccc(-c2ccc([C@@H]3[C@H](CO)N4CCCCN(C(=O)Nc5cccc(F)c5)C[C@@H]34)cc2)c1	4.74% [at 12 µM] (inactive)
O=C(c1ccc2c(c1)OCCO2)C1CCN(S(=O)(=O)c2ccc(F)cc2)CC1	25.1% [at 0.1 µM] (inactive)
c1ccc(COc2ccc(OCCCN3CCCC3)cc2)cc1	-13.8% [at 0.05 µM] (inactive)
